Outcome and AC50 data for four molecules are collected here from PubChem BioAssay (EPA / NIEHS).

Active and inactive are the calls of the source. Rule for the calls: active = hit-call score of the fitted dose curve at least 0.9, where 1 is the maximum; inactive = score below 0.9.

What all share (conditions): mRNA level, 48 h; actives raise or lower the signal
Read-out in test [1]: Insulin Like Growth Factor 1 (IGF1), IGF1 (gene 3479)
As to the kind of experiment: LTEA_HepaRG_IGF1: Life Technologies and Expression Analysis (LTEA) Assay for Insulin Like Growth Factor 1 (IGF1) using HepaRG (AID 2283506). In outline: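 Differentiated human HepaRG cells were dosed for 48 h in serum-free induction medium with 0.5% DMSO, eight half-log concentrations up to 100 uM, in duplicate. IGF1 mRNA was quantified by qRT-PCR normalized to ACTB, GAPDH, POLR2A; bidirectional fitting versus DMSO.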

Read-out in test [2]: Intercellular Adhesion Molecule 1 (ICAM1), ICAM1 (gene 3383)
As to the kind of experiment: LTEA_HepaRG_ICAM1: Life Technologies and Expression Analysis (LTEA) Assay for Intercellular Adhesion Molecule 1 (ICAM1) using HepaRG (AID 2283507). In outline:
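Using the human liver line HepaRG, compounds are tested in duplicate over 48 h at concentrations up to 100 uM. Expression is determined by TaqMan qRT-PCR, normalized to endogenous controls, and analysed relative to 0.5% DMSO vehicle.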

Read-out in test [3]: Insulin-like growth factor-binding protein 1 (IGFBP1), IGFBP1 (gene 3484)
Kind of test: LTEA_HepaRG_IGFBP1: Life Technologies and Expression Analysis (LTEA) Assay for Insulin-like growth factor-binding protein 1 (IGFBP1) using HepaRG (AID 2283508). The method, boiled down:
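HepaRG, 48 h, 8 conc. (max 100 uM, half-log), duplicates, 0.5% DMSO. Readout: TaqMan qRT-PCR, ACTB/GAPDH/POLR2A normalisation. Fit: bidirectional vs DMSO.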

Read-out in test [4]: Interleukin 6 (IL6), IL6 (gene 3569)
Kind of test: LTEA_HepaRG_IL6: Life Technologies and Expression Analysis (LTEA) Assay for Interleukin 6 (IL6) using HepaRG (AID 2283509). The method, boiled down:
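Differentiated human HepaRG cells, plated 48 h then switched to serum-free induction medium, were exposed in duplicate for 48 h to eight half-log concentrations up to 100 uM in 0.5% DMSO. IL6 mRNA measured by qRT-PCR, normalized to ACTB/GAPDH/POLR2A.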

Read-out in test [5]: Interleukin 6 Receptor (IL6R), IL6R (gene 3570)
As to the kind of experiment: LTEA_HepaRG_IL6R: Life Technologies and Expression Analysis (LTEA) Assay for Interleukin 6 Receptor (IL6R) using HepaRG (AID 2283510). In outline:
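Differentiated human HepaRG cells, plated 48 h then switched to serum-free induction medium, were dosed in duplicate for 48 h at eight half-log concentrations up to 100 uM in 0.5% DMSO. IL6R mRNA quantified by qRT-PCR, normalized to ACTB/GAPDH/POLR2A; bidirectional fit versus DMSO.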

Read-out in test [6]: Potassium channel subfamily K member 1 (KCNK1), KCNK1 (gene 3775)
As to the kind of experiment: LTEA_HepaRG_KCNK1: Life Technologies and Expression Analysis (LTEA) Assay for Potassium channel subfamily K member 1 (KCNK1) using HepaRG (AID 2283511). The method, boiled down: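 Differentiated human HepaRG cells in serum-free induction medium were exposed in duplicate for 48 h to 8 half-log concentrations up to 100 uM in 0.5% DMSO. KCNK1 mRNA was measured by TaqMan qRT-PCR, normalized to ACTB, GAPDH and POLR2A, and fitted bidirectionally versus DMSO.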

Read-out in test [7]: Keratin 19 (KRT19), KRT19 (gene 3880)
Kind of test: LTEA_HepaRG_KRT19: Life Technologies and Expression Analysis (LTEA) Assay for Keratin 19 (KRT19) using HepaRG (AID 2283512). The method, boiled down: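 Readout is qRT-PCR of KRT19 mRNA, normalized to ACTB, GAPDH and POLR2A, from HepaRG cells treated 48 h with eight-point half-log dilutions topping at 100 uM. Activity in either direction is scored relative to 0.5% DMSO vehicle.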

Read-out in test [8]: JUN Transcription Factor, JUN (gene 3725)
Kind of test: LTEA_HepaRG_JUN: Life Technologies and Expression Analysis (LTEA) Assay for JUN Transcription Factor using HepaRG (AID 2283513). In outline: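 Differentiated HepaRG cells were exposed to chemicals for 48 h in serum-free induction medium, 8 concentrations from 100 uM in half-log steps, 0.5% DMSO vehicle, in duplicate. JUN mRNA was quantified by TaqMan qRT-PCR, normalized to ACTB, GAPDH, POLR2A.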

Read-out in test [9]: Lipase C (LIPC), LIPC (gene 3990)
Kind of test: LTEA_HepaRG_LIPC: Life Technologies and Expression Analysis (LTEA) Assay for Lipase C (LIPC) using HepaRG (AID 2283514). The method, boiled down: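 Differentiated human HepaRG cells in serum-free induction medium were exposed in duplicate for 48 h to eight concentrations (top 100 uM, half-log steps, 0.5% DMSO). LIPC mRNA was quantified by TaqMan qRT-PCR, normalized to ACTB, GAPDH and POLR2A, with bidirectional fitting versus DMSO.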

Read-out in test [10]: Lipoprotein lipase (LPL), LPL (gene 4023)
Kind of test: LTEA_HepaRG_LPL: Life Technologies and Expression Analysis (LTEA) Assay for Lipoprotein lipase (LPL) using HepaRG (AID 2283515). In outline:
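Differentiated human HepaRG cells in serum-free induction medium were exposed in duplicate for 48 h to eight half-log concentrations (top 100 uM) in 0.5% DMSO. LPL mRNA was quantified by TaqMan qRT-PCR, normalized to ACTB, GAPDH and POLR2A.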

Read-out in test [11]: MicroRNA 122 (MIR122), gene 406906
Kind of test: LTEA_HepaRG_MIR122: Life Technologies and Expression Analysis (LTEA) Assay for MicroRNA 122 (MIR122) using HepaRG (AID 2283516). Note: the transcript read is the microRNA miR-122. In outline:
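Differentiated human HepaRG cells were exposed 48 h in serum-free induction medium to eight half-log concentrations (top 100 uM, 0.5% DMSO). Transcript level was measured by TaqMan qRT-PCR, normalized to ACTB, GAPDH and POLR2A, and fitted bidirectionally versus DMSO.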

Read-out in test [12]: matrix metalloproteinase-10 (MMP10), MMP10 (gene 4319)
Kind of test: LTEA_HepaRG_MMP10: Life Technologies and Expression Analysis (LTEA) Assay for matrix metalloproteinase-10 (MMP10) using HepaRG (AID 2283517). The method, boiled down: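 HepaRG, collagen I, ~100,000 cells/well; serum-free induction medium; 48 h exposure, duplicate, 8-pt half-log to 100 uM, 0.5% DMSO. Readout: TaqMan qRT-PCR, normalized to ACTB/GAPDH/POLR2A; bidirectional fit vs DMSO.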

Read-out in a further test: MYC, MYC (gene 4609)
Kind of test: LTEA_HepaRG_MYC: Life Technologies and Expression Analysis (LTEA) Assay for MYC using HepaRG (AID 2283518). In outline: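 Expression changes were scored by TaqMan qRT-PCR with ACTB, GAPDH and POLR2A normalization. Cultures in serum-free induction medium received duplicate 8-point concentration series, highest 100 uM, for 48 h; DMSO (0.5%) served as baseline.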

Read-out in test [13]: Paternally Expressed 10 (PEG10), PEG10 (gene 23089)
As to the kind of experiment: LTEA_HepaRG_PEG10: Life Technologies and Expression Analysis (LTEA) Assay for Paternally Expressed 10 (PEG10) using HepaRG (AID 2283520). In outline:
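Differentiated HepaRG cells, plated 48 h then switched to serum-free induction medium, were exposed in duplicate for 48 h to eight half-log concentrations topping at 100 uM in 0.5% DMSO. PEG10 mRNA was quantified by TaqMan qRT-PCR, normalised to ACTB, GAPDH and POLR2A.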

Read-out in test [14]: Nuclear factor NF-kappa-B p105 subunit (Homo sapiens) (UniProt P19838)
As to the kind of experiment: LTEA_HepaRG_NFKB1: Life Technologies and Expression Analysis (LTEA) Assay for Nuclear Factor Kappa B Subunit 1 (NFKB1) using HepaRG (AID 2283521).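 Note: TaqMan qRT-PCR transcript normalised to ACTB GAPDH and POLR2A housekeeping genes.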 The method, boiled down: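 HepaRG, 48 h exposure; 8-pt half-log series from 100 uM in 0.5% DMSO; duplicates. Readout: NFKB1 mRNA by qRT-PCR (Fluidigm arrays), housekeeping-normalized. Gain/loss fit vs DMSO baseline.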

Read-out in test [15]: Protein phosphatase 2A (PPP2R4), PTPA (gene 5524)
Kind of test: LTEA_HepaRG_PPP2R4: Life Technologies and Expression Analysis (LTEA) Assay for Protein phosphatase 2A (PPP2R4) using HepaRG (AID 2283522). In outline: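 Differentiated HepaRG cells in serum-free induction medium were exposed in duplicate for 48 h to eight concentrations, top 100 uM with half-log dilutions, in 0.5% DMSO. PPP2R4 mRNA was quantified by TaqMan qRT-PCR, normalized to ACTB, GAPDH and POLR2A.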

Read-out in test [16]: Phosphatase and tensin (PTEN), PTEN (gene 5728)
Kind of test: LTEA_HepaRG_PTEN: Life Technologies and Expression Analysis (LTEA) Assay for Phosphatase and tensin (PTEN) using HepaRG (AID 2283523). The method, boiled down: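 Differentiated human HepaRG cells, plated 48 h then switched to serum-free induction medium, were exposed in duplicate for 48 h to eight half-log concentrations up to 100 uM in 0.5% DMSO. PTEN mRNA measured by TaqMan qRT-PCR, normalized to ACTB/GAPDH/POLR2A, bidirectional fit versus DMSO.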

Read-out in test [17]: solute carrier (SLC22A1), SLC22A1 (gene 6580)
As to the kind of experiment: LTEA_HepaRG_SLC22A1: Life Technologies and Expression Analysis (LTEA) Assay for solute carrier (SLC22A1) using HepaRG (AID 2283524). The method, boiled down: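 Human HepaRG cells were plated 48 h, switched to serum-free induction medium, then exposed in duplicate for 48 h to 8-point half-log series from 100 uM in 0.5% DMSO. SLC22A1 mRNA measured by qRT-PCR, normalized to ACTB/GAPDH/POLR2A, fitted bidirectionally versus DMSO.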

Read-out in test [18]: Pyruvate Dehydrogenase Kinase 4 (PDK4), PDK4 (gene 5166)
Kind of test: LTEA_HepaRG_PDK4: Life Technologies and Expression Analysis (LTEA) Assay for Pyruvate Dehydrogenase Kinase 4 (PDK4) using HepaRG (AID 2283525). In outline:
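Differentiated human HepaRG cells, pre-cultured 48 h, were exposed in duplicate for 48 h in serum-free induction medium to eight half-log concentrations up to 100 uM in 0.5% DMSO. PDK4 mRNA was quantified by qRT-PCR, normalized to ACTB, GAPDH and POLR2A, bidirectional fitting versus DMSO.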

Read-out in test [19]: matrix metalloproteinase-3 (MMP3), MMP3 (gene 4314)
Kind of test: LTEA_HepaRG_MMP3: Life Technologies and Expression Analysis (LTEA) Assay for matrix metalloproteinase-3 (MMP3) using HepaRG (AID 2283519). In outline: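 Differentiated human HepaRG cells, plated 48 h on collagen I, were exposed in duplicate for 48 h in serum-free induction medium to eight half-log concentrations up to 100 uM in 0.5% DMSO. MMP3 mRNA was quantified by TaqMan qRT-PCR, normalised to ACTB, GAPDH and POLR2A.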

Usually AC50 stands for the concentration giving half of the maximal activity seen.

Nuclear factor NF-kappa-B p105 subunit (Homo sapiens), sequence (P19838 whole entry, looked up): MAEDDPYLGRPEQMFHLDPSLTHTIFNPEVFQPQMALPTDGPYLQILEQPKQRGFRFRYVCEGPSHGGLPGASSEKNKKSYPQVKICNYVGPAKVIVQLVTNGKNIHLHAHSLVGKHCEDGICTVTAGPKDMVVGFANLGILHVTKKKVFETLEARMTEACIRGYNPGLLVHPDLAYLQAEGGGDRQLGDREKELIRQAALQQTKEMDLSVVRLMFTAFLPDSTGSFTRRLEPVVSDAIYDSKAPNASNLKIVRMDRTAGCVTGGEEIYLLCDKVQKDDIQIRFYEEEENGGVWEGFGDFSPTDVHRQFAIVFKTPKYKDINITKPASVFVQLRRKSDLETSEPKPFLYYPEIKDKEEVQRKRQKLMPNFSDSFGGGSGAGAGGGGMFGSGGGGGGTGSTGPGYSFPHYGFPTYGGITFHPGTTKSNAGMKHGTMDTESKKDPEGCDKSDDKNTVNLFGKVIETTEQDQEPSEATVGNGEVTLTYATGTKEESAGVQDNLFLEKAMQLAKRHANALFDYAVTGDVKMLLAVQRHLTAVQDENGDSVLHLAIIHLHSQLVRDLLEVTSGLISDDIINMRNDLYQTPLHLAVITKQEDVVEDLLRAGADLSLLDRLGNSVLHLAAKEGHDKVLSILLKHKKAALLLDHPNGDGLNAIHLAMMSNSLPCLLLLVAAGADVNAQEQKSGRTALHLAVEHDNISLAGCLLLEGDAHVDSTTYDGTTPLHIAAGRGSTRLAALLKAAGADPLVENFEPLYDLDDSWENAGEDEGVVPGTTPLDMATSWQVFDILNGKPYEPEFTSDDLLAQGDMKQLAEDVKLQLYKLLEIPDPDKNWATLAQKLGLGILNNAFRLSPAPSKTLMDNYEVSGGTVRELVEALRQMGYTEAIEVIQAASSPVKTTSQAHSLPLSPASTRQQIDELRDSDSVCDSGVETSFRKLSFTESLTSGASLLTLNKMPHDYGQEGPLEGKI

On to `NCC1(Cc2noc(=O)[nH]2)CCCCC1`, for which the molecule was classed as inactive in test [1], in [2], in test [3], in test [4], in test [5] and in [6]. The result in test [7], in test [8], in test [9], in test [10], in test [11] and in test [12] was inactive. The outcome with MYC, MYC (gene 4609) is “inactive”; in test [13], “inactive”; in [14], “inactive”; in test [15], “inactive”; in test [16], “inactive”; in [17], “inactive”. In addition, in [18], the molecule was classed as inactive.
`CCOC(=O)C(C)(C)Oc1ccc(Cl)cc1`: the call in [1], in test [2], in test [3], in test [4], in test [5] and in test [6] was inactive. In addition, the outcome in test [7], in [8], in test [9], in test [10], in test [11] and in test [12] was inactive. The outcome with MYC, MYC (gene 4609) was “inactive”; in test [19] it was “inactive”; in test [13] it was “inactive”; in test [14], “inactive”; in [15], “inactive”; in test [16], “inactive”. Further, the call in test [17] was inactive. The half-maximal activity concentration (AC50) in test [18] was 24.6 µM (active).
On to `COc1ccc2c(c1)c(CC(=O)O)c(C)n2C(=O)c1ccc(Cl)cc1`, for which the call in test [1], in test [2], in test [3], in [4], in test [5] and in test [6] was inactive. Also, the molecule was called inactive in test [7], in test [8], in test [9], in [10], in [11] and in [12]. In addition, the outcome in the test with MYC, MYC (gene 4609) was “inactive”; in [19], “inactive”; in test [13], “inactive”; in [15], “inactive”; in test [16], “inactive”; in test [17], “inactive”. The molecule was classed as inactive in [18].
Regarding `CN1CCCC1=O`, the result in [1], in [2], in test [3], in [4], in test [5] and in test [6] was inactive. For the same molecule, the outcome in [7], in test [8], in test [9], in test [10], in test [11] and in test [12] was inactive. In addition, the outcome with MYC, MYC (gene 4609) was “inactive”; in test [19], “inactive”; in [13], “inactive”; in [15] it was “inactive”; in test [16], “inactive”; in test [17], “inactive”. The outcome in test [18] was inactive.
